Screening data as filed in PubChem BioAssay.
Sampled rows, rich in hits. Any-hit rate of the full collection: about 7.7%.
Giardia FBPA inh: inhibitors of Giardia lamblia fructose-1,6-bisphosphate aldolase; A8B2U2; purified Giardia FBPA; Potency, µM (doses to about 59.6 µM), for the others: at the top dose activity, negative = inhibition, most hits filed as inhibitors; hit rate 0.71% among 290,000; AID 2451; note: potency is the fitted concentration of half-maximal effect; nearly all actives have a fitted effect of over 55% in size
Target sequence (A8B2U2 whole entry, looked up): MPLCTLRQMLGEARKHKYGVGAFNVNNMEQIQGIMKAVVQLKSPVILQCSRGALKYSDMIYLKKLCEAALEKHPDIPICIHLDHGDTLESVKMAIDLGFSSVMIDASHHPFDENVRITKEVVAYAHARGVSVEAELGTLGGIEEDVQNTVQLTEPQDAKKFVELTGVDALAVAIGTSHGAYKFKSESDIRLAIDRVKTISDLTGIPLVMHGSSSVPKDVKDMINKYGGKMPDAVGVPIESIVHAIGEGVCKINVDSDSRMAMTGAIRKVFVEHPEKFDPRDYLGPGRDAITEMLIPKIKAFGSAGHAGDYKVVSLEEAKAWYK
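Giardia FBPA (40 nM reagent) was preincubated 10 min at RT with compound (up to 57.5 uM final), then substrate plus GAPDH/TPI/NAD/arsenate coupling system with diaphorase/resazurin was added; resorufin fluorescence (525/598 nm) was read after 20 min.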
Sm TGR block: blocks Schistosoma mansoni thioredoxin glutathione reductase | Potency, µM (top dose mostly 114 µM), inactives show at the top dose activity change, negative = inhibition, actives largely listed as inhibitors | AID 485364 | hit rate 3% among 360,000 | purified TGR, DTNB reduction, TNB absorbance 405 nm | Q962Y6; note: potency is the fitted concentration of half-maximal effect; nearly all actives have a fitted effect of over 60% in size
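Kinetic colorimetric format: TGR-catalysed, NADPH-driven DTNB reduction monitored via TNB absorbance. Enzyme dispensed at 20 nM; compound exposure 15 min at room temperature before reaction start.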
HCMV antiviral: inhibitors of human cytomegalovirus; activity change, negative = inhibition, % at 57.5 µM; HFF cells, HCMV-luciferase reporter, 72 h; hits give low values; hit rate 4.5% among 410,000; in the data active = activity change below about -60%; inconclusive = no clear call, values can overlap the other calls; inactive = above about -39%
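Screen run at 2 compound doses on HFFs infected with reporter HCMV, MOI 1 PFU/cell. Luciferase activity from cell lysates at 72 h post infection gave inhibition relative to buffer-only and Salinomycin wells.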
RE007 growth inh: less growth of the S. pombe RE007 Vpr strain | hit rate 0.21% among 360,000 | S. pombe RE007 Vpr strain, BacTiter-Glo ATP luminescence, 24 h | Potency, µM (titrated, usually from 92.2 µM), for inactives: at the top dose activity change, negative = less growth, actives largely listed as inhibitors; active = well fitted falling curve with a large enough effect; inconclusive = small, poorly fitted or top-dose-only effect; inactive = no such curve, though single readings can be large or run the other way; note: potency is the fitted concentration of half-maximal effect; nearly all actives have a fitted effect of over 50% in size
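Fission yeast RE007 carrying one integrated HIV-1 vpr copy, seeded at OD 0.01 in PMG+AL medium with 23 nL pinned compound. Grown 24 h at 30 degrees; viability read by BacTiter-Glo luminescence after 5 min.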
Tb PYK inh: blocks Trypanosoma brucei pyruvate kinase; Q57TT1; TbPYK enzyme, Kinase-Glo Plus ATP luminescence, 45 min; Potency, µM (top dose mostly 76.8 µM), without a hit: top-dose activity, negative = inhibition, actives largely listed as inhibitors; hit rate 0.12% among 410,000; AID 624173; note: potency is the fitted concentration of half-maximal effect; nearly all actives have a fitted effect of over 50% in size
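Enzyme and substrate buffer are dispensed first and compound is pin-transferred. ADP at 130 uM final then starts the reaction, which runs 45 min at room temperature. Detection reagent is added for 10 min before luminescence is imaged.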
FMDV antiviral: blocks foot and mouth disease virus; FMDV antiviral cell-based qHTS; Potency, µM (titrated, usually from 57.9 µM), for the others: at the top dose activity change, negative = inhibition, most hits filed as inhibitors; hit rate 1.2% among 410,000; calls by dose curve; tested in HEK293T cells; note: read-out not given here; potency is the fitted concentration of half-maximal effect; nearly all actives have a fitted effect of over 45% in size
* hit, by the source's call; ? = inconclusive; nt = no result given; [ ] = another dose, or the depositor's remark. Unless noted, calls come from the whole dose curve; as a rule, active = well fitted curve in the direction sought with a large enough effect; inconclusive = small, poorly fitted or top-dose-only effect, or another doubt; inactive = no such curve, though single readings can be large; an effect the other way counts as inactive or inconclusive. % is set by controls: 0 for no effect and ±100 for the full control effect.

SMILES | Giardia FBPA inh | Sm TGR block | HCMV antiviral | RE007 growth inh | Tb PYK inh | FMDV antiviral
CC(NC(=O)C1CCOCC1)c1nnc2n1CCN(Cc1ccc3ccccc3c1)CC2 (configuration not stated) | nt | nt | nt | nt | nt | -16.6%
CCOc1ccc2nc(Cl)c(/C=C/C(=O)c3ccco3)cc2c1 | -14.6% | ? | 61.0 | -17.8% | 3.8% | ?
Fc1cccc(Cc2c(-c3ccco3)nc3ccc(Br)cn23)c1 | nt | nt | 56.6 | -10.0% | 25.1µM* | 35.5µM*
COc1cc(CC2C(=O)Nc3ccccc32)cc(C)c1O (configuration not stated) | -2.5% | 39.8µM* | -31.3 | -4.1% | -6.1% | -5.7%
CC1(Cc2ccc(OC(F)(F)F)cc2)C(=O)Nc2ccc(S(=O)(=O)NC3CCCCC3)cc21 (configuration not stated) | nt | nt | -99.0* | 6.7% | -5.1% | -0.7%
CCOc1ccc(CC2NCCc3cc(OCC)c(OCC)cc32)cc1OCC (configuration not stated) | -3.3% | -33.6% | -31.3 | -2.5% | -9.6% | ?
COc1ccc(CNS(=O)(=O)c2cc(Cl)ccc2N2CC[C@@H](O)C2)cc1 | nt | nt | -30.2 | nt | nt | nt
CN(C(=O)c1ccc(NC(=O)Cc2cccc(NC(=O)C3CCCN(C(=O)CCc4ccccc4)C3)c2)cc1)C1CCCC1 (configuration not stated) | nt | 2.1% | -4.8 | -9.1% | -3.7% | 0.0%
CCN1CCN(C(c2ccc(OC)cc2)c2c(O)cc(C)n(CCOC)c2=O)CC1 (configuration not stated) | nt | 10µM* | -12.3 | nt | -4.7% | -15.2%
COc1ccc(C2CC(c3c(-c4ccccc4)c4cc(Cl)ccc4[nH]c3=O)=NN2S(C)(=O)=O)cc1 (configuration not stated) | 3.2% | -6.8% | -39.2 | -9.6% | 3.1% | ?
COc1ccccc1N1CCN(C(=O)c2cc3c(=O)n(Cc4ccco4)ccc3nc2C)CC1 | nt | 14.1µM* | -27.5 | nt | -22.5% | -5.1%
Cc1ccc(-n2ncc(C(=O)NCCc3ccsc3)c2C2CCN(C(=O)OC(C)(C)C)CC2)cc1C | nt | 8.6% | 0.0 | nt | 1.8%[15.4 µM] | 43.1%
Cc1cccc(CN2C(=O)/C(=C\c3ccc(C(=O)NCCN4CCOCC4)cc3)Sc3ccccc32)c1 | nt | -5.8% | nt | 6.9% | 0.7% | 39.8µM*
CCc1cccc(NC(=O)CN(C)S(=O)(=O)c2ccc3c(c2)CCCN3C(C)=O)c1 | nt | 2.0% | -20.2 | nt | 4.6% | -15.7%
CC(=O)C(=Cc1ccc(-c2ccccc2)cc1)C(=O)c1ccccc1 | nt | nt | 40.6 | -6.2% | 7.1% | 22.4µM*
COc1ccccc1Cc1nc2ccccc2nc1SCC(=O)NCc1ccccc1Cl | nt | 4.0% | 11.4 | nt | -2.5% | 6.7%
COc1cccc(C(=O)N(c2ccc(C)cc2)C2C=CS(=O)(=O)C2)c1 (configuration not stated) | 7.0% | 3.7% | -101.3* | 0.4% | 0.7% | -9.1%
COc1cccc(/C=N/NC(=O)c2c(-c3ccccc3)noc2C)c1O | 21.0% | 2.6% | -83.5* | 27.2% | -7.4% | -13.1%
CNc1ccc2oc(C[C@H]3O[C@@]4(CC[C@H]3C)O[C@H]([C@H](C)C(=O)c3ccc[nH]3)[C@H](C)C[C@H]4C)nc2c1C(=O)O | ? | -11.4% | -99.8* | ? | -19.1% | ?
CCOc1ccc(CC(=O)Nc2nnc3n2CCS3)cc1 | nt | 8.9% | -60.7* | nt | -2.5% | 16.5%
O=C(CCCN1C(=O)/C(=C/c2ccccc2Cl)SC1=S)Nc1ccccn1 | -1.1% | 14.2% | -97.0* | -19.7% | 1.1% | ?
O=C(Cn1c(=O)n(Cc2ccco2)c(=O)c2c3c(sc21)CCCCC3)c1ccccc1 | -1.4% | 35.5µM* | 52.1 | -15.9% | -1.8% | 5.3%
CC(=O)N/N=C/c1ccc([N+](=O)[O-])o1 | nt | nt | nt | nt | -7.5% | nt
O=C(c1ccccc1)N1CC2ON=C(c3c(F)cccc3Cl)C2C1 (configuration not stated) | nt | nt | -3.6 | nt | nt | nt
Cc1cc(C(=O)C(C)Cl)c(C)n1Cc1ccco1 (configuration not stated) | 0.7% | 28.2µM* | -6.1 | 10.7% | -7.7% | -5.6%
Cc1ccc(S(=O)(=O)N2C[C@H]3n4c(=O)ccc(=O)n4C[C@H](OC(=O)NCc4ccccc4)[C@@]3(O)C2)cc1 | nt | nt | -60.9* | 2.2% | 0.4% | 0.0%
CCOc1ccc(C(=O)NCC(=O)NCC(c2ccco2)N2CCCCC2)cc1 (configuration not stated) | nt | 89.1µM* | -32.5 | -13.5% | 1.4% | -2.2%
Cc1cc2nc(C(=O)NC3CCCCC3)c(-c3cccc(Br)c3)nc2cc1C | nt | nt | 28.5 | nt | nt | nt
